# NadD block: inhibitors of S. aureus NadD, primary screen, biochemical, colorimetric, uHTS; inhibition, % at 20 µM; 0.78% of 360,000 active; purified NadD enzyme, colorimetric absorbance read-out; Nicotinate-nucleotide adenylyltransferase NadD (Staphylococcus aureus N315); AID 602399, 2012; in the data active = inhibition above about 26%
# FAS-TE inh: FAS thioesterase domain inhibitors, primary screen, biochemical, fluorescence intensity, uHTS; Fatty acid synthase (Homo sapiens), P49327; recombinant FAS-TE, OMFH fluorogenic substrate, fluorescence endpoint; inhibition, % at 15 µM; 0.67% of 360,000 active; AID 602261, 2012;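 active = compounds whose normalised, plate-corrected inhibition of enzyme fluorescence in the single-dose primary screen is 50% or more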;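 note: 0% = DMSO with enzyme and 100% = substrate without enzyme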
# CRFR2-BP antag: antagonists of CRF-BP/CRF-R2 complex, primary screen, cell-based, HEK293, calcium dye fluorescence, uHTS; CRF-induced calcium fluorescence; inhibition, % at 11.8 µM; 0.59% of 350,000 active; AID 588475, 2011;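 active = inhibition of the ligand-induced calcium signal above about 50% at the single tested concentration, limit read from the data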
# NRP1-CendR mod: modulators of CendR peptide binding to NRP-1, primary screen, biochemical, fluorescence polarization, uHTS; Neuropilin-1 (Homo sapiens), O14786; FAM-RPARPAR peptide binding to NRP-1; inhibition, % at 25 µM; 0.85% of 360,000 active;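 active = inhibition or corrected inhibition above about 18%, plus a signal ratio from 0.5 to 1.5, limit read from the data, passing the limit was not always enough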
# Target sequence (O14786 whole entry, looked up): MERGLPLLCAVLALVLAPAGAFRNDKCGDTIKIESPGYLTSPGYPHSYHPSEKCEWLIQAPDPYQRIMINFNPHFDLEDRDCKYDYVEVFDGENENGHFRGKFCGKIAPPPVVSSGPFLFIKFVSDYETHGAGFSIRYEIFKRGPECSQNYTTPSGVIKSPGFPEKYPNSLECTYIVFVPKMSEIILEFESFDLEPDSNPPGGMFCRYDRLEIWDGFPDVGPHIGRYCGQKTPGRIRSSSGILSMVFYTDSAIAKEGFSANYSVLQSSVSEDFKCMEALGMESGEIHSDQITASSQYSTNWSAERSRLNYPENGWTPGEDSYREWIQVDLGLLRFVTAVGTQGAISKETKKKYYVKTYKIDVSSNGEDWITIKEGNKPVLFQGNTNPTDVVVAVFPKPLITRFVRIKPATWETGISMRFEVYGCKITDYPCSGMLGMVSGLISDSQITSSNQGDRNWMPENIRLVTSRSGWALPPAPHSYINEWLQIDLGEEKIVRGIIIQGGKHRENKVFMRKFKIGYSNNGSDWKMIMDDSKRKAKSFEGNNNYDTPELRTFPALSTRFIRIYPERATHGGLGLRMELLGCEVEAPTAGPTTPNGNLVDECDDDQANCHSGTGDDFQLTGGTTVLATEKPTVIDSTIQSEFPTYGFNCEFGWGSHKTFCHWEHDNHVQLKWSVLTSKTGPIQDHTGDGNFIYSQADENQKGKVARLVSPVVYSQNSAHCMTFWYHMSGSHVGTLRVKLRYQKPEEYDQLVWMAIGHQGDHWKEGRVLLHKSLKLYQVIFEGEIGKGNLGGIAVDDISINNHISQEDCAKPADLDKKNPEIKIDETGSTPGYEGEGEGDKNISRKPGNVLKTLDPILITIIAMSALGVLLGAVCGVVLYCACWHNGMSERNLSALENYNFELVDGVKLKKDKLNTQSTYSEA
# Myeloid diff 2: induction of myeloid progenitor differentiation, primary screen, cell-based, flow cytometry, MLPCN library | ER-HoxA9 myeloid progenitors, lysozyme-GFP differentiation | calls only at 10 µM | 1% of 360,000 active | AID 624256, 2012;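 active = normalized GFP-positive differentiation at or above the plate's own cutoff, the solvent-only control mean plus 3 SD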;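 note: cells exposed to compound for four days before flow analysis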
# NadD conf: inhibitors of S. aureus NadD, confirmation, biochemical, colorimetric, single concentration; 13% of 2,000 active; shares compounds with NadD block; AID 624309, 2012; inhibition, % at 20 µM; purified S. aureus NadD, colorimetric enzyme assay; in the data active = inhibition mostly above about 42%, no sharp cut-off; inactive = mostly below about 42%
# * hit, by the source's call; i = inactive; ? = inconclusive; · = no result shown; + = active, no number. In the library only some 3.6% were active in any assay of this set; here they are far more common.
SMILES,NadD block,FAS-TE inh,CRFR2-BP antag,NRP1-CendR mod,Myeloid diff 2,NadD conf
O=S(=O)(Nc1ccc(-n2cnnn2)cc1)c1cccc(Cl)c1,-2.2,-3.0,-13.6,-3.9,i,·
Cc1cc([N+](=O)[O-])c2[nH]c(C(=O)N/N=C/c3ccccc3C(=O)O)c(-c3ccccc3)c2c1,33.5*,5.8,14.8,-10.0,i,5.9
Cc1ccc(OCC(=O)Nc2nnc(S(=O)(=O)N3CCC(C)CC3)s2)cc1,26.5*,0.3,4.7,-20.6,?,9.8
CCOC(=O)[C@]12CCCC=C1N(Cc1ccccc1)C(=O)[C@H](CC(=O)N1CCOCC1)C2,·,·,·,2.6,i,·
O=C(Nc1ccc(Cl)cc1)c1nc[nH]c1C(=O)NCCCCNC(=O)c1[nH]cnc1C(=O)Nc1ccc(Cl)cc1,30.0*,7.0,-3.7,9.4,i,5.8
C[C@H](O)[C@@H]1C(=O)N2CCc3c([nH]c4ccccc34)[C@@H]2C[C@@H]1N(C)C(=O)c1ccco1,2.1,-4.4,·,-4.4,i,·
O=C(O)c1ccc(/C=N/NC(=O)c2cc3c(ccc4ccccc43)o2)cc1,7.4,-3.0,5.9,-9.7,i,·
CSc1ncc(CN2CCCC(C(=O)Nc3ccc(-c4ccco4)cc3)C2)cn1 (stereo not given),47.1*,5.0,-13.2,-55.0,i,19.3
Cc1c(N=C2N=C(NC(=O)c3cccs3)c3ccccc32)c(=O)n(-c2ccccc2)n1C,31.1*,-29.6,-66.3,-97.1,i,11.5
O=C(COC(=O)c1c2c(nc3ccccc13)/C(=C\c1ccco1)CC2)NC1CCCC1,64.4*,2.4,2.4,-30.8,i,51.1*
N=C1S/C(=C\c2cccc3ccccc23)C(=O)N1c1ccc(F)cc1,33.3*,3.2,-29.8,-17.2,+,5.4
COc1cc(/C=C2\SC(=O)N(CC(=O)Nc3cccc(C)c3)C2=O)cc([N+](=O)[O-])c1O,40.8*,8.0,27.7,18.1,i,6.0
N#CCn1cc(/C=N/NC(=O)c2cc3c(ccc4ccccc43)o2)c2ccccc21,31.2*,4.0,12.8,-8.4,i,23.8
O=C(NCc1nc2ccccc2[nH]1)C1=C[C@@H](C2CCCCC2)C[C@@H](OCCCCO)O1,1.5,-7.0,-0.1,4.3,i,·
COCCn1c(SCC(=O)Nc2ccc3c(c2)OCCO3)nc2ccccc2c1=O,2.7,4.7,3.3,-10.0,i,·
NC(CSC1(c2ccc(Cl)cc2)c2ccccc2-c2ccccc21)C(=O)O (stereo not given),41.0*,18.3,5.0,-15.5,i,57.2*
C=C(C)CN(CC)c1nc(N)c2c(N)nc3c(c2c1C#N)CC(=O)N3C12CC3CC(CC(C3)C1)C2,34.9*,-0.3,-27.0,-17.7,i,14.8
O=C(CSc1nnnn1-c1ccc2c(c1)OCO2)NCc1ccccc1,-3.7,-2.1,2.4,-2.1,i,·
O=C1NC[C@H](CCCCN2CCN(CCc3ccccc3)C(=O)C2=O)N(CCc2ccccc2)C1=O,2.3,-13.7,·,-5.1,i,·
Cc1cccn2c(=O)c3cc(S(=O)(=O)c4ccccc4)c(=N)n(Cc4ccc(F)cc4)c3nc12,32.5*,45.0,-16.2,2.4,i,13.4
CC1(C)CC(=O)c2c(nc(SCC(=O)Nc3nsc(-c4ccccc4)n3)c(C#N)c2-c2ccccc2)C1,38.7*,44.2,-145.9,0.0,i,-2.4
CC(C)N=C1NN=C(c2ccc(F)cc2)CS1,2.0,-0.9,-5.2,3.3,i,·
COCCNc1nc(NCCOc2ccccc2)c2sc(-c3ccccc3)cc2n1,7.6,3.1,·,15.0,i,·
CCn1c2ccccc2c2cc(NC(=O)COC(=O)c3cc(Cl)c(N)cc3OC)ccc21,35.8*,27.6,-18.9,-25.8,i,26.2
Cc1cccc(NC(=O)c2ccc(OCc3c(C)noc3C)cc2)n1,4.2,0.0,-1.2,-0.8,i,·
SMILES,NadD block,FAS-TE inh,CRFR2-BP antag,NRP1-CendR mod,Myeloid diff 2,NadD conf
CCCCC1=CC2=CC(=O)C(C)(OC(=O)CCc3ccccc3)C(=O)C2=CO1 (stereo not given),65.9*,-3.2,-3.1,-100.0,i,38.9*
O=S(=O)(Nc1cccc(-c2cn3cccnc3n2)c1)c1ccc(-c2ccccc2)cc1,40.1*,16.4,-28.7,-4.2,i,41.4
COc1ccccc1-c1cc(C(=O)N/N=C/c2ccc(C)s2)c2ccccc2n1,32.2*,14.5,17.4,-4.2,i,16.2
O=c1c2[nH]cnc2n(-c2ccccc2)c(=O)n1Cc1ccccc1,-5.2,-2.2,7.1,-8.1,i,·
CC(C)c1ccc(C2CC(=O)c3cnc(N4CCc5ccccc5C4)nc3C2)cc1 (stereo not given),6.5,-2.4,-5.2,2.5,i,·
C#CCOCCOCCOCCNc1nc(N2CCOCC2)nc(N2CCN(C(=O)[C@H](C)n3cc(CCC(=O)O)nn3)CC2)n1,-2.6,-12.2,12.1,14.8,i,·
COc1cc(/C=N/NC(=O)COc2ccc([N+](=O)[O-])cc2)ccc1OCC(=O)N1CCOCC1,-3.3,0.9,5.0,-2.4,i,·
Cc1ccc2c(c1)NC(=O)C(CC(=O)NCCCN1CCCCC1)O2 (stereo not given),0.6,-2.3,21.8,2.1,i,·
Cc1ccc(Nc2nnc(SCC(=O)Nc3ncc(S(=O)(=O)c4ccc([N+](=O)[O-])cc4)s3)s2)cc1,45.4*,0.3,0.2,-12.9,i,7.8
Cc1ccc([N+](=O)[O-])cc1-c1ccc(/C=N/NC(=O)c2cc3c(ccc4ccccc43)o2)o1,32.7*,24.1,-1.8,-3.5,i,-4.9
CCCCC1=CC2=CC(=O)C(C)(OC(=O)c3cccs3)C(=O)C2=CO1 (stereo not given),32.0*,-7.5,-9.9,-70.6,i,47.1*
CC(=O)Nc1ccc(S(=O)(=O)NC2(c3ccccc3)C(=O)N(C)C(=O)N(C)C2=O)cc1,0.8,-7.6,-1.9,3.4,i,·
CCOC(=O)c1c(-c2ccccc2)csc1NC(=O)/C(C#N)=C/c1ccc(O)c(OC)c1,44.5*,3.1,-215.6,107.8,+,16.1
C[C@H](CO)N1C[C@H](C)[C@@H](CN(C)S(=O)(=O)c2ccccc2)Oc2ccc(NC(=O)Nc3ccc(C(F)(F)F)cc3)cc2C1=O,35.0*,12.3,-6.8,9.9,i,5.5
N#CC1=C2SCN(Cc3ccco3)CN2C(=O)CC1c1cccc2ccccc12 (stereo not given),31.3*,2.3,2.1,-8.5,i,9.1
C[C@@H]1CN([C@H](C)CO)C(=O)c2c(c3ccccc3n2C)-c2ccccc2CO[C@H]1CN(C)Cc1ccccc1,-1.9,21.2,4.8,-3.4,i,·
Cc1nc(S/C(=C\c2ccc(OCc3ccccc3Cl)cc2)C(=O)O)n[nH]1,63.0*,11.5,-18.1,0.9,i,13.0
